Experimental findings from PubChem BioAssay are described below.

The structures appear in SMILES notation. The source made the active and inactive calls.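 The calls were made as follows, unless noted: active = aptamer binding inhibition above 30%, about 3 SD of noise from non-fluorescent compounds; inactive = inhibition at or below 30%.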

The nature of assay [1]: inhibitors of CD8+ T cell-vesicle binding, pilot screen, LFA-1/ICAM-1 modulator project, MLPCN validation set, flow cytometry (AID 2523;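 active = response below a set limit, under 55% cells CD8-positive and vesicle-bound, and CD8 cells' 90th-percentile brightness under 279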;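 as to vesicle binding response: mean PE anti-B7-1 fluorescence of CD8+ cells relative to row control; 100% = QL9-loaded vesicles with DMSO vehicle in the same plate row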). The settings on record: 2C mouse CD8+ T cells, at 7 µM, stronger effect = lower value; double positive events: measured here: CD8+/vesicle+ event percentage.
Assay [2] concerns the target Integrin beta-1 (Homo sapiens) + Integrin alpha-4 (Homo sapiens) (UniProt P13612+P05556). In words: inhibition of HUTS-21 binding to VLA-4, pilot screen, VLA-4 allosteric modulator project, U937 cells, HUTS-21 mAb, flow cytometry, validation set (AID 2674;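 active = inhibition above 50%, about 3 SD of the validation set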;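 also: antibody binding induced by the VLA-4 ligand LDV present at three times its Kd; 0% = LDV ligand with antibody and no compound and 100% = antibody without LDV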). The settings on record: HUTS-21 LIBS mAb binding, at 6.7 µM, stronger effect = higher value, binding induced by LDV ligand. (A flow cytometer gives signals particle by particle.)

A short description of assay [3]: superoxide lowering in aged yeast cells, pilot screen, validation compound set (AID 2706;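 active = superoxide response below 65% of plate, a cut near 3 SD across the whole screen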;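 also: yeast exposed to compound for one week at 30 degrees C before staining; 100% = mean of all compound wells on the same plate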). The settings on record: S. cerevisiae aging, superoxide DHE fluorescence; at 10 µM, stronger effect = lower value.
For assay [4], the target named is Beta-adrenergic receptor kinase 1 (Homo sapiens) (UniProt P25098). Description: GRK2 binders displacing RNA aptamer, biochemical, validation, human GRK2, bead flow cytometry (AID 488806). The settings on record: bead-bound GRK2, FAM-aptamer displacement, at 10 µM, stronger effect = higher value.
Sequence of Beta-adrenergic receptor kinase 1 (Homo sapiens) (P25098 whole entry, looked up): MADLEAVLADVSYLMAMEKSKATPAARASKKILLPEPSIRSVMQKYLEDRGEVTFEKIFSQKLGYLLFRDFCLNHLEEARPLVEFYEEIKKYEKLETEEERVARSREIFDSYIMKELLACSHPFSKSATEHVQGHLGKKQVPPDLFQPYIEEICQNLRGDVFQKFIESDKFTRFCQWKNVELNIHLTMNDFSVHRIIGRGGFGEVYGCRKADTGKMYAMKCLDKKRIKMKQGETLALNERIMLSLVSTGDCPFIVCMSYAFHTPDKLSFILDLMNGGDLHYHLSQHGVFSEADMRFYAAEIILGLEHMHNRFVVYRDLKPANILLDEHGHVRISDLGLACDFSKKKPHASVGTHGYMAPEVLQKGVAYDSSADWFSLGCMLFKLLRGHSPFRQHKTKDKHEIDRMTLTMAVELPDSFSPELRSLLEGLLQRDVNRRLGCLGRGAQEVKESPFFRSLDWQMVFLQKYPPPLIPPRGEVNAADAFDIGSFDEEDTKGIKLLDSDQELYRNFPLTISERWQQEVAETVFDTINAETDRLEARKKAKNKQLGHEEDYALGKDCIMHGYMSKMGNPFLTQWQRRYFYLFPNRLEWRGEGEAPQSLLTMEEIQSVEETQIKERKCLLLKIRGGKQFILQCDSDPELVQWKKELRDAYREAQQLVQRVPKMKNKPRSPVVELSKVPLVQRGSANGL
Assay [5] has as its target Beta-2 adrenergic receptor (Homo sapiens) (UniProt P07550). In words: beta2AR agonists driving receptor internalization, pilot screen, cell-based, FAP fluorogen, flow cytometry, validation set (AID 504459;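 active = percent response above 42, roughly 3 SD of non-fluorescent test compounds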;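 also: agonist-driven loss of surface beta2AR via internalization measured by FAP dye flow cytometry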). The settings on record: Am2.2-beta2AR cells, FAP surface receptor flow cytometry; at 10 µM; stronger effect = higher value.
Assay [6] has as its target AP-2 complex subunit beta (Homo sapiens) (UniProt P63010). Description: inhibitors of arrestin peptide binding to AP2, pilot screen, biochemical, validation set, GST-AP2 beads, flow cytometry (AID 504541;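 active = inhibition above 54%, about 3 SD of non-fluorescent compounds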;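 also: AP2 carries R879A mutation and is captured from E. coli lysate; bead-bound FITC arrestin peptide fluorescence measuring arrestin peptide binding to AP2; 0% = DMSO wells and 100% = excess unlabeled arrestin peptide control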). The settings on record: FITC arrestin peptide, at 10 µM, stronger effect = higher value, AP2 beta2 appendage fragment, R879A mutant.
A short description of assay [7]: yeast V-ATPase proton transport modulators, S. cerevisiae, pHLuorin, HTS validation (AID 504600; in the data active = response above about 15%;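 also: plate controls were DMSO for no effect and reference compound for full effect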). The settings on record: S. cerevisiae pHLuorin cytosolic pH, at 10 µM, stronger effect = higher value.
Assay [8] deals with anti-desmoglein-3 scFv antibody binding to human DSG3. Description: inhibitors of anti-DSG3 scFv binding to DSG3, pilot screen, biochemical, validation compound set, bead-based, flow cytometry (AID 588368;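 active = binding below the plate cutoff, the plate median minus 3 SD, with a reading above zero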;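 also: signal is the median channel fluorescence of bead-bound GFP antibody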). The settings on record: Protein G beads, DSG3-Fc, scFv-GFP binding, at 10 µM, stronger effect = lower value.
Assay [9] in a line: inhibitors of fungal efflux pumps CDR1, CDR2, MDR1, pilot screen, validation compound set, multiplex, phenotypic (AID 588506;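 active = efflux inhibition above 0.42, the validation set average plus 4 SD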;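 also: Nile Red retained in cells so higher fluorescence means more efflux inhibition; 0 = negative control wells and 1 = enniatin B 25 µM full block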). The settings on record: S. cerevisiae pump-expressing triplex, Nile Red efflux flow cytometry; at 10 µM; stronger effect = higher value; the pumps come from Candida albicans.
In assay [10] the target is ATP-binding cassette sub-family B member 6 (Homo sapiens) (UniProt Q9NP58). Description: ABCB6 transporter inhibitors, pilot screen, K562-ABCB6 cells, flow cytometry, validation set (AID 588550;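 active = inhibition above the screen-wide mean plus 3 SD, about 51%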;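 also: 0% = DMSO wells and 100% = benzethonium chloride 70 µM positive control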). The settings on record: K562-ABCB6 porphyrin accumulation, 1 h, at 10 µM, stronger effect = higher value.
Sequence of ATP-binding cassette sub-family B member 6 (Homo sapiens) (Q9NP58 whole entry, looked up): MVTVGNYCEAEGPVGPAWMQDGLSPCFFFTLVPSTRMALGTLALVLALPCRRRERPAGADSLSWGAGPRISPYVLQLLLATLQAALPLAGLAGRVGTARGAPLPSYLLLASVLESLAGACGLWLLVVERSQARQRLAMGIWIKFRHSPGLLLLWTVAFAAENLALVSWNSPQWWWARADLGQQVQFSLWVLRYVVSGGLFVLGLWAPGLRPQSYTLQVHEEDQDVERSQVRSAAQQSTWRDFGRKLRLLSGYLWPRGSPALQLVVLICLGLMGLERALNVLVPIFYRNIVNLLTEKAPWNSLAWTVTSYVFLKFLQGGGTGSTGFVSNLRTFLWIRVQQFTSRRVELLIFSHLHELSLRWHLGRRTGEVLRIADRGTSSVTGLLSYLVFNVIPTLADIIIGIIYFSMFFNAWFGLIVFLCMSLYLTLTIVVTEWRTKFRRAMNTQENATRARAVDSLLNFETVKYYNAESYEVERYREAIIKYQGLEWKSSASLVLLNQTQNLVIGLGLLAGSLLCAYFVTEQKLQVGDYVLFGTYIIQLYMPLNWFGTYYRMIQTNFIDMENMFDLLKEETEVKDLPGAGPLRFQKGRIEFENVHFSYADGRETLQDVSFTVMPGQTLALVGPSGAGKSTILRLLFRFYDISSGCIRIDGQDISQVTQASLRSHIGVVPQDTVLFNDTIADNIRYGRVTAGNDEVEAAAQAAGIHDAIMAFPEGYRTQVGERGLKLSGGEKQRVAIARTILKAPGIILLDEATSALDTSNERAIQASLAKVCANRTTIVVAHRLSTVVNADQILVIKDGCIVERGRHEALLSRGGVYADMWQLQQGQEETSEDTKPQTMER
Assay [11] is described as follows: promoters of myeloid differentiation in arrested cells, primary screen, cell-based, GFP/MAC1 double positive, flow cytometry, validation set (AID 588685;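 active = differentiation response of at least 50%, scaled between solvent and reference control, from cells with both markers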;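 also: compound exposure lasts four days before antibody staining and flow analysis; 0% = DMSO wells and 100% = 5 µM fulvestrant positive control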). The settings on record: ER-HoxA9 marrow cells, stronger effect = higher value, normalized: vehicle 0, fulvestrant 100.

Sequence of AP-2 complex subunit beta (Homo sapiens) (P63010 whole entry, looked up, the tested form may be a part, one chain of several): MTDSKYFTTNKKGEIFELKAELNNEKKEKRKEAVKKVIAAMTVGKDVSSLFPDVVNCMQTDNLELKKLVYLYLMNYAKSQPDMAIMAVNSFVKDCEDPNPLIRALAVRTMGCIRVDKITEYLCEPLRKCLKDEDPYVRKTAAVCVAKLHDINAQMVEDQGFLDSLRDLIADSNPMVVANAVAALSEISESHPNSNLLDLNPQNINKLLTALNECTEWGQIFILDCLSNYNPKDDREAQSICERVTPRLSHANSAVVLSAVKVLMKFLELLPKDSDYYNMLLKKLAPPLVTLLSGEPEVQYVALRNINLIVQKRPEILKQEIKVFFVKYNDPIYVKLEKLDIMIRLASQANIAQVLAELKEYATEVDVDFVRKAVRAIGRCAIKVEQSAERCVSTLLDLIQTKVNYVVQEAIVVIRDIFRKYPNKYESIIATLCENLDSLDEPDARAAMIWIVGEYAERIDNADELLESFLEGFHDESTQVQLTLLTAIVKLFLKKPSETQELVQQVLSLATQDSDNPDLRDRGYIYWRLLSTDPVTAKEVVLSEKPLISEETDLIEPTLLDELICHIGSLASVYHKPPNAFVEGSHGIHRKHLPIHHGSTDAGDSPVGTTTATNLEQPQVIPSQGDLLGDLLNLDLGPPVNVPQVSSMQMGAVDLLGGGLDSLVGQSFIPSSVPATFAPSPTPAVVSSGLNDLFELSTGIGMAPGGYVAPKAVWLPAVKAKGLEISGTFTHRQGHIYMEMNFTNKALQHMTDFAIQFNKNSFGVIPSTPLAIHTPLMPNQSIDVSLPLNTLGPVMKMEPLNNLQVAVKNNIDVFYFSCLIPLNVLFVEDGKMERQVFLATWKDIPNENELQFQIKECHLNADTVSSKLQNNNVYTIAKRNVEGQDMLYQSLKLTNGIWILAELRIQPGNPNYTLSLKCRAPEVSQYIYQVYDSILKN
Sequence of Beta-2 adrenergic receptor (Homo sapiens) (P07550 whole entry, looked up): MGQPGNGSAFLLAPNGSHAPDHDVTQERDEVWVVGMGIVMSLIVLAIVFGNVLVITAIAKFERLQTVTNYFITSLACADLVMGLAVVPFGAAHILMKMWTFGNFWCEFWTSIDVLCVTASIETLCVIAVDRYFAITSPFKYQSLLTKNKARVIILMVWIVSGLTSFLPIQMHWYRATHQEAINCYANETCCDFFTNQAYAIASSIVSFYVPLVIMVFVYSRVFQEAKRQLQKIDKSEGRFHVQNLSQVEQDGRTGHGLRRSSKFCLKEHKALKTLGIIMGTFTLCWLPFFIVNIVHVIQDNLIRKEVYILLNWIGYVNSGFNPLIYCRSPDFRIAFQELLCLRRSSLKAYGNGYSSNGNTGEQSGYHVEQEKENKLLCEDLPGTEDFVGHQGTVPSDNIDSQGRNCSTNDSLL
Sequence of Integrin beta-1 (Homo sapiens) + Integrin alpha-4 (Homo sapiens) (P05556 whole entry, looked up): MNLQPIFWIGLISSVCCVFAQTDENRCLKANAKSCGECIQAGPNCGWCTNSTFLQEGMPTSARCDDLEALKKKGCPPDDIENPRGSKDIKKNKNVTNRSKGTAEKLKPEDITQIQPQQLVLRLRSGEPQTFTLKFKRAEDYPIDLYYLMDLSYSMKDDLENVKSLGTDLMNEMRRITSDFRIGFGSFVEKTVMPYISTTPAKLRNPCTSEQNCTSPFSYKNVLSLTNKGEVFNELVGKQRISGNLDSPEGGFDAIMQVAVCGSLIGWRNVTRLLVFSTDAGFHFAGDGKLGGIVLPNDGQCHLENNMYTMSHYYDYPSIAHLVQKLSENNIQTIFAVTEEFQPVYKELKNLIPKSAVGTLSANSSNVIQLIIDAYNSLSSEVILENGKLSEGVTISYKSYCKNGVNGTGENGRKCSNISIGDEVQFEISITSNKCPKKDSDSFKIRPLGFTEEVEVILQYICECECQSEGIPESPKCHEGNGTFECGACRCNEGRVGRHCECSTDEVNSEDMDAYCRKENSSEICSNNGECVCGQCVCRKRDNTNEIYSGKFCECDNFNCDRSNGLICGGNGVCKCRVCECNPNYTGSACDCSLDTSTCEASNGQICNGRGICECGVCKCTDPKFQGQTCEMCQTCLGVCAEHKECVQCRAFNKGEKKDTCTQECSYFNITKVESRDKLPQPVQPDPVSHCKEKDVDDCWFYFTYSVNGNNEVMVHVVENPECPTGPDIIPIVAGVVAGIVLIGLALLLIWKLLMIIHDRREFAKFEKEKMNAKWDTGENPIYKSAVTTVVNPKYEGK
Sequence of Integrin beta-1 (Homo sapiens) + Integrin alpha-4 (Homo sapiens) (P13612 whole entry, looked up): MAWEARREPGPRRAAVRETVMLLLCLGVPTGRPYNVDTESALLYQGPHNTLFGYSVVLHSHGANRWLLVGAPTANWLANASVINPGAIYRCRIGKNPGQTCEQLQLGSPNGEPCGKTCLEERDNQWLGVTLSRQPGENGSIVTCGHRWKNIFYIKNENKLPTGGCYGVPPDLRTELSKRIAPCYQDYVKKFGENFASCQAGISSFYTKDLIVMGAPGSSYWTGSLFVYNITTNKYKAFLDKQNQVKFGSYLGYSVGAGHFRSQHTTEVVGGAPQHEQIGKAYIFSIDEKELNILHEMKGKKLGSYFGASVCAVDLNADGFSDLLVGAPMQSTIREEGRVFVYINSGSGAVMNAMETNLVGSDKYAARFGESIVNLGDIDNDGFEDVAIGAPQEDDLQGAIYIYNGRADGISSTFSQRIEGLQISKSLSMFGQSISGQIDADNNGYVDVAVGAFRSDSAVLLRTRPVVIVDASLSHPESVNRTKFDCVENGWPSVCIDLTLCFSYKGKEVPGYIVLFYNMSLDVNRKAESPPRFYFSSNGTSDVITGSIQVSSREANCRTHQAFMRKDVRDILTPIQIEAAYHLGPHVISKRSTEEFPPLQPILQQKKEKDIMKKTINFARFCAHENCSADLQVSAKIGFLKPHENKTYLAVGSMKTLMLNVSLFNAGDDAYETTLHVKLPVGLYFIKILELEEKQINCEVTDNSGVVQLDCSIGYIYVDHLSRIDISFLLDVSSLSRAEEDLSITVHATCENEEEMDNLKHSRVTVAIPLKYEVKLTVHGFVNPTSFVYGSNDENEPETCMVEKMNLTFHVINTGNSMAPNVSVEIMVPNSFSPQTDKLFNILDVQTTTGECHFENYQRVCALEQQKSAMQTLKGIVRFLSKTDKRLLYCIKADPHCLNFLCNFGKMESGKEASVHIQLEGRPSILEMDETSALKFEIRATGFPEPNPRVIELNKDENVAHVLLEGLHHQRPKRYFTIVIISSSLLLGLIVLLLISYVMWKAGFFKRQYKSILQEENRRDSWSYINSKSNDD

In general, inhibition refers to the change of the read-out against control, counted positive when it falls. The compound `COc1ccc(S(=O)(=O)NC(Cc2cnc[nH]2)C(=O)O)cc1` (centres undefined) returned a double positive events in assay [1] of 49.4%. The vesicle binding response in assay [1] is 8.1% (active). Also, the values for the inhibition in [2], in [6] and in assay [10] were 9.13% (inactive), -1% (inactive) and -19% (inactive), respectively. The superoxide response (% of plate) in assay [3] is 100% (inactive). Further, the aptamer binding inhibition in assay [4] is 1% (inactive). Also, the figures for the response in [5] and in assay [7] were -7.36% (inactive) and 1.95% (inactive), respectively. In assay [8], the binding (% of control) was 99.1% (inactive). Besides, the efflux inhibition (fraction of control) in [9] was -0.35 (inactive). In addition, the differentiation response in assay [11] was -20% (inactive).

Regarding `O=C(OCCN1CCCC1)C1(c2ccccc2)CCCC1`, the double positive events in assay [1] worked out at 65.8%. Further, the vesicle binding response in assay [1] was 226% (inactive). In addition, the results for the inhibition in [2], in assay [6] and in assay [10] were -4.52% (inactive), -5.26% (inactive) and -8% (inactive), respectively. Further, the superoxide response (% of plate) in assay [3] was 86.5% (inactive). Besides, the aptamer binding inhibition in assay [4] is 1% (inactive). Moreover, the response was 1.23% (inactive) in assay [5] and 1.69% (inactive) in assay [7]. The binding (% of control) in assay [8] is 97% (inactive). Moreover, the efflux inhibition (fraction of control) in assay [9] is -0.06 (inactive). For the same compound, the differentiation response in [11] is -7.2% (inactive).

In turn, `Cn1c2[n+](c3ccc(Cl)cc3c1=O)Cc1ccccc1-2` gave a double positive events in assay [1] of 69%. Besides, in assay [1], the vesicle binding response was 278% (inactive). The inhibition was -13% (inactive) in assay [2], 1.06% (inactive) in assay [6] and 10% (inactive) in assay [10]. Besides, the superoxide response (% of plate) in [3] is 97.2% (inactive). Besides, in assay [4], the aptamer binding inhibition is 1% (inactive). Besides, the response in assay [5] was -8.51% (inactive); in [7], 7.46% (inactive). The binding (% of control) in [8] was 107% (inactive). The efflux inhibition (fraction of control) in [9] is 0.21 (inactive). In addition, the differentiation response in assay [11] was 20.6% (inactive).

Take `COc1ccc(CCn2c(C)cc3c(c2=O)C(c2ccncc2)C(C#N)=C(N)O3)cc1OC` (centres undefined): the double positive events in [1] was 59.3%. In assay [1], the vesicle binding response is 179% (inactive). Besides, the inhibition in [2] was -1.79% (inactive); in [6], -6.51% (inactive); in assay [10], 6% (inactive). The superoxide response (% of plate) in assay [3] is 102% (inactive). Also, in [4], the aptamer binding inhibition was 6% (inactive). The response in assay [5] is 10.6% (inactive); in assay [7] it was 0.22% (inactive). For the same compound, the binding (% of control) in [8] was 101% (inactive). For the same compound, the efflux inhibition (fraction of control) in [9] is -0.13 (inactive). The differentiation response in assay [11] is 12% (inactive).

As for `CCc1ccc(/C=C2\SC(=S)N(CCC(=O)N3CCN(C)CC3)C2=O)cc1`, the double positive events in assay [1] is 56.3%. Moreover, the vesicle binding response in assay [1] was 275% (inactive). Moreover, the inhibition in assay [2] was -16.8% (inactive); in [6], -7.8% (inactive); in [10], 2% (inactive). For the same compound, the superoxide response (% of plate) in assay [3] is 90.8% (inactive). Also, in [4], the aptamer binding inhibition is -1% (inactive). In addition, the response is 39.6% (inactive) in assay [5] and -6.7% (inactive) in [7]. Further, the binding (% of control) in [8] was 101% (inactive). Further, in assay [9], the efflux inhibition (fraction of control) is 0.3 (inactive). In addition, the differentiation response in assay [11] is 10.4% (inactive).

In [1], `CCN(CC)CCNC(=O)c1cc(S(C)(=O)=O)ccc1OC` displayed a double positive events of 58.8%. In assay [1], the vesicle binding response was 219% (inactive). Besides, the results for the inhibition in assay [2], in assay [6] and in [10] were -1.79% (inactive), -1.05% (inactive) and 5% (inactive), respectively. Besides, the superoxide response (% of plate) in assay [3] is 88.3% (inactive). The aptamer binding inhibition in [4] is 4% (inactive). Moreover, the response in [5] is 4.46% (inactive); in [7] it was 4.62% (inactive). In addition, the binding (% of control) in assay [8] is 101% (inactive). For the same compound, the efflux inhibition (fraction of control) in assay [9] was -0.28 (inactive). Moreover, in [11], the differentiation response is -5.6% (inactive).

In [1], `C=CCc1ccc(OCC(O)COc2ccc(CC=C)cc2OC)c(OC)c1` returned a double positive events of 58.6%. Besides, the vesicle binding response in assay [1] is 140% (inactive). In addition, the results for the inhibition in assay [2], in assay [6] and in assay [10] were 7.76% (inactive), 3.97% (inactive) and 4% (inactive), respectively. Further, the superoxide response (% of plate) in [3] is 104% (inactive). In addition, the aptamer binding inhibition in assay [4] was -1% (inactive). In addition, the response in assay [5] is 7.14% (inactive); in [7] it was 2.47% (inactive). Also, in assay [8], the binding (% of control) is 104% (inactive). For the same compound, the efflux inhibition (fraction of control) in assay [9] is 0.4 (inactive). Further, the differentiation response in assay [11] is 50.4% (active).

Regarding `CC[N+](C)(C)Cc1ccccc1Br`, the double positive events in assay [1] worked out at 63.8%. In addition, in assay [1], the vesicle binding response is 185% (inactive). For the same compound, the inhibition in [2] is 8.25% (inactive); in assay [6], -11.2% (inactive); in assay [10] it was 2% (inactive). Besides, the superoxide response (% of plate) in assay [3] was 96.2% (inactive). Moreover, the aptamer binding inhibition in assay [4] is 4% (inactive). Also, the response is -19.8% (inactive) in assay [5] and -30.5% (inactive) in assay [7]. Further, the binding (% of control) in assay [8] is 102% (inactive). The efflux inhibition (fraction of control) in assay [9] is 0 (inactive). In assay [11], the differentiation response was -11.9% (inactive).

Consider `O=C1c2ccccc2C(=O)C1c1ccccc1`, for which, in assay [1], the double positive events amounted to 67%. Moreover, the vesicle binding response in assay [1] is 512% (inactive). The inhibition in assay [2] is 3.14% (inactive); in [6], -6.92% (inactive); in assay [10] it was 4% (inactive). Further, the superoxide response (% of plate) in [3] was 95.2% (inactive). Further, in assay [4], the aptamer binding inhibition is 7% (inactive). In addition, the response is -32.5% (inactive) in [5] and -0.31% (inactive) in assay [7]. Further, in assay [8], the binding (% of control) was 102% (inactive). Further, the efflux inhibition (fraction of control) in assay [9] is 0 (inactive). The differentiation response in assay [11] was -5.97% (inactive).

In assay [1], `COc1ccc(O)c(N)c1` registered a double positive events of 70.2%. The vesicle binding response in [1] was 381% (inactive). For the same compound, the inhibition in [2] is -22.3% (inactive); in assay [6], 20.1% (inactive); in assay [10], 7% (inactive). Moreover, the superoxide response (% of plate) in assay [3] is 104% (inactive). The aptamer binding inhibition in [4] is 5% (inactive). For the same compound, the results for the response in [5] and in assay [7] were 76.4% (active) and 3.74% (inactive), respectively. Also, the binding (% of control) in assay [8] is 99.1% (inactive). The efflux inhibition (fraction of control) in [9] is -0.1 (inactive). Besides, the differentiation response in [11] is -0.8% (inactive).

In turn, `CCOC(=O)c1cnc2ccc(C(=O)OC)cc2c1Nc1ccc2c(c1)OCCO2` yielded a double positive events in assay [1] of 63.9%. Also, the vesicle binding response in [1] was 266% (inactive). Moreover, the results for the inhibition in assay [2], in assay [6] and in assay [10] were 0.59% (inactive), -8.06% (inactive) and -2% (inactive), respectively. Further, the superoxide response (% of plate) in [3] is 99.1% (inactive). Also, the aptamer binding inhibition in [4] is 6% (inactive). Also, the values for the response in [5] and in [7] were -25.7% (inactive) and -27.9% (inactive), respectively. For the same compound, the binding (% of control) in assay [8] is 97.4% (inactive). Further, in [9], the efflux inhibition (fraction of control) is 0.08 (inactive). Moreover, the differentiation response in [11] was -0.06% (inactive).

With `Cc1nc2ccccc2c(=O)n1N`, in assay [1], the double positive events stood at 64.8%. The vesicle binding response in assay [1] is 160% (inactive). Moreover, the inhibition in assay [2] is 5.03% (inactive); in assay [6], -8.13% (inactive); in assay [10], 6% (inactive). In [3], the superoxide response (% of plate) was 95.7% (inactive). In assay [4], the aptamer binding inhibition was -1% (inactive). In addition, the response in assay [5] was -0.52% (inactive); in [7], -5.43% (inactive). In [8], the binding (% of control) is 106% (inactive). Besides, the efflux inhibition (fraction of control) in assay [9] was 0.15 (inactive). The differentiation response in assay [11] is 58.4% (active).
